Measured values from PubChem BioAssay (Tox21).
Inconclusive results are not listed. The source made the active and inactive calls. Unless noted, calls follow the shape of the dose curve; as a rule, active = well fitted curve in the direction sought with a large enough effect in the repeat runs; inconclusive = weak or mixed curves; inactive = no such curve, though single readings can be large; an effect the other way counts as inactive or inconclusive.

Key:
[1] = qHTS assay to identify small molecule HDAC inhibitors - cell viability counter screen (AID 1259365); also: series mostly up to about 92 µM; nearly all actives have a fitted effect of over 50% in size
In short: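 Wild-type HCT-116 cells, 1,500/well, cultured overnight, then compound-treated 2 h at 37 C. Viability measured as ATP luminescence with CellTiter-Glo after 30 min at room temperature.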

[2] = qHTS assay to identify small molecule agonists of the sonic hedgehog signaling (Shh) pathway - cell viability counter screen (AID 1259366); also: nearly all actives have a fitted effect of over 50% in size
In short: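 NIH/3T3-derived Gli1-Luc reporter cells, 2,000 per well, received compound after 4 h and were treated about 23 h at 37C. Viability measured in the same wells by CellTiter-Fluor fluorescence after 1 h.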

[3] = qHTS assay to identify small molecule antagonists of the sonic hedgehog signaling (Shh) pathway - cell viability counter screen (AID 1259367); also: nearly all actives have a fitted effect of over 55% in size
In short: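 CellTiter-Fluor signal in conditioned medium-stimulated 3T3 Gli1-Luc cells, 23 hr compound exposure, 37C.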

[4] = qHTS assay to identify small molecule agonists of the sonic hedgehog signaling (Shh) pathway (AID 1259368; calls by dose curve;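 also: NIH/3T3-derived 3T3Gli1-Luc cells carrying a stable Gli1-driven firefly luciferase reporter; series mostly up to about 92 µM; nearly all actives have a fitted effect of over 15% in size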)
In short: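 Cells of a mouse NIH/3T3 clone stably expressing luciferase under the Gli1 transcriptional response element are exposed to test chemicals for 24 hr at 37 C. Pathway activation is detected as a rise in luminescence.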

[5] = qHTS assay to identify small molecule antagonists of the sonic hedgehog signaling (Shh) pathway (AID 1259369; calls by dose curve; also: nearly all actives have a fitted effect of over 45% in size; also: potency is read from the fitted curve at half-maximal effect)
In short: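 Cells are plated and held 4hr at 37 C, compounds (DMSO) are pinned in, conditioned medium is added to stimulate the pathway, and after 24hr luciferase reagent is added for 30min before luminescence is read.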

[6] = target: Estrogen receptor beta (Homo sapiens) (UniProt Q92731); test: qHTS assay to identify small molecule agonists of the estrogen receptor beta (ER-beta) signaling pathway (AID 1259377; active = well fitted activation curve with a large enough effect in the signal ratio in the repeat runs, not every such curve was filed as active; the % refers to the signal ratio)
In short: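 ER-beta-UAS-bla HEK293T cells in medium with 2% charcoal-stripped FBS were exposed to compounds for 16 h at 37C. Beta-lactamase reporter activity was read as fluorescence after 2 h with LiveBLAzer B/G FRET substrate at room temperature.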

[7] = target: Estrogen receptor beta (Homo sapiens) (UniProt Q92731); test: qHTS assay to identify small molecule antagonists of the estrogen receptor beta (ER-beta) signaling pathway (AID 1259378; active = well fitted inhibition curve with a large enough effect in the signal ratio in the repeat runs, not every such curve was filed as active; the % refers to the signal ratio)
In short: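 Antagonist mode: compounds added to beta-lactamase reporter HEK293T ER-beta-UAS cells stimulated with E2 (1nM final), 16 hr at 37C. LiveBLAzer B/G FRET substrate, 2 hours room temperature, fluorescence read-out.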

[8] = qHTS assay to identify small molecule agonists of the androgen receptor (AR) signaling pathway in the presence of an antagonist - cell viability counter screen (AID 1259379);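 also: MDA-kb2 human breast cancer cells carrying an MMTV luciferase reporter; series mostly up to about 92 µM; nearly all actives have a fitted effect of over 25% in size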
In short: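 Cytotoxicity is assessed by CellTiter-Fluor in MDA-kb2 cells carrying an MMTV-driven luciferase reporter. Cells receive 3.0uM nilutamide plus compounds at 15 concentrations and incubate 16 hr at 37C without CO2 before fluorescence reading.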

[9] = qHTS assay to identify small molecule agonists of the estrogen receptor beta (ER-beta) signaling pathway - cell viability counter screen (AID 1259380); also: nearly all actives have a fitted effect of over 30% in size
In short: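 Cytotoxicity is measured in parallel with the reporter screen: after 16 hr compound exposure at 37C and a 2 hr LiveBLAzer step, CellTiter-Glo is added to the same ER-beta-UAS-bla HEK293T wells and luminescence read after 30 min.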

[10] = target: Androgen receptor (Homo sapiens) (UniProt P10275); test: qHTS assay to identify small molecule agonists of the androgen receptor (AR) signaling pathway in the presence of an antagonist (AID 1259381; calls by dose curve; also: nearly all actives have a fitted effect of over 15% in size)
In short: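 Agonist-mode confirmation screen: human MDA-kb2 cells stably expressing luciferase under an MMTV promoter bearing AR and GR response elements, co-treated with 3.0uM nilutamide (final). Luminescence measured after 16hr compound incubation.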
% is scaled to controls: 0 for no effect and ±100 for the full control effect.

Sequence of Androgen receptor (Homo sapiens) (P10275 whole entry, looked up): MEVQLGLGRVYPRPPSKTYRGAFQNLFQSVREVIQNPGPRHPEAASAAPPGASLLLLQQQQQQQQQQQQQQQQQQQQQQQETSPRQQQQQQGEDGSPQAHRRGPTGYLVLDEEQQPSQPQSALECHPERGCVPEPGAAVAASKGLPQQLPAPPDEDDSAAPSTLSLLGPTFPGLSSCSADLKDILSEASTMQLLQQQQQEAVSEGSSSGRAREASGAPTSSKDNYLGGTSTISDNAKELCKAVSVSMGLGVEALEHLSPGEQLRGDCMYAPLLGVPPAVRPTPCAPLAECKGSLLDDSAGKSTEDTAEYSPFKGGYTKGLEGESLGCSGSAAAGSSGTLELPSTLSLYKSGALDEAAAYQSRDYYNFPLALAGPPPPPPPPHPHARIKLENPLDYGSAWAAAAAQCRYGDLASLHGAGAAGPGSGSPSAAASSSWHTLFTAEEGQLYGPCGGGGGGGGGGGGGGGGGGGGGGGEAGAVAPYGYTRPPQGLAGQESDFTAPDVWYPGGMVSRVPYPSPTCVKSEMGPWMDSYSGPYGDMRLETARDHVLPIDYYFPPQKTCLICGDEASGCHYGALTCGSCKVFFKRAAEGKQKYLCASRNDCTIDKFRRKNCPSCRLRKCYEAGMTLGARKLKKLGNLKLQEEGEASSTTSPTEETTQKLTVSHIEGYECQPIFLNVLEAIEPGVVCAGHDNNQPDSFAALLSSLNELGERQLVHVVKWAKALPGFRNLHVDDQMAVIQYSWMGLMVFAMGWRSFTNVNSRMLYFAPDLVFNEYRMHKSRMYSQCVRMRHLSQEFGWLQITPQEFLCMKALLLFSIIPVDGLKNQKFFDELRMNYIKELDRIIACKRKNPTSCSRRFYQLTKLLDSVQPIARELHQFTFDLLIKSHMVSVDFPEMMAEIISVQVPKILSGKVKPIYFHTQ
Sequence of Estrogen receptor beta (Homo sapiens) (Q92731 whole entry, looked up): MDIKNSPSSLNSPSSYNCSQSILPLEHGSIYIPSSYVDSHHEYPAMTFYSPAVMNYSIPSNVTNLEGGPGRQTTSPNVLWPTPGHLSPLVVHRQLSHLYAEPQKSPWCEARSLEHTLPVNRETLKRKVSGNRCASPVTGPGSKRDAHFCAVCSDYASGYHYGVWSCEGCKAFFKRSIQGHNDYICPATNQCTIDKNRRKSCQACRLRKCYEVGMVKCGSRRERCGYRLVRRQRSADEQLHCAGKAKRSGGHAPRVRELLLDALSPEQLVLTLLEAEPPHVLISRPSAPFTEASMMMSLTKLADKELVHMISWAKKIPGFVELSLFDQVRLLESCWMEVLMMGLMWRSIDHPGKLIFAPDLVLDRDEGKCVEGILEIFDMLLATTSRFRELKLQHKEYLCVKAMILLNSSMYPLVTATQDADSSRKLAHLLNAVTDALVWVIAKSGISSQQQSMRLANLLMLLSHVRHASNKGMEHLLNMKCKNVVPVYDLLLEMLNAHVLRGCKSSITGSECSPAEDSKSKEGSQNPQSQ

CN1CCN(C(=O)C2CCCCC2)CC1
inactive: outcome [1] | outcome [2] | outcome [3] | outcome [4] | Potency [5] | Potency [6] | outcome [7] | outcome [8] | Potency [9]

Cc1cccc(N)n1
inactive: outcome [1] | outcome [2] | outcome [3] | outcome [4] | Potency [5] | outcome [7] | outcome [8] | Potency [9]

CC(C)OC(=O)C(C(=O)OC(C)C)=C1SC=CS1
active: Potency [5] 4.73 µM
inactive: outcome [1] | outcome [2] | outcome [3] | outcome [4] | outcome [8]

O=C1c2ccccc2C(=O)N1CO
inactive: outcome [1] | outcome [2] | outcome [3] | outcome [4] | Potency [5] | Potency [6] | outcome [7] | outcome [8] | Potency [9] | outcome [10]

c1cc2ccc3ccc4ccc5cccc6c(c1)c2c3c4c56
inactive: activity change, negative = cytotoxicity [1] 2.08% [at 3.27 µM] | viability change, negative = cytotoxic [2] 2.39% [at 3.27 µM] | viability change, negative = cytotoxic [3] -2.17% [at 3.27 µM] | activity change [4] 0.83% [at 3.27 µM] | activity change, negative = inhibition [5] 17.2% [at 3.27 µM] | activity, negative = inhibition [7] 4.07% [at 3.27 µM] | activity change, negative = cytotoxicity [8] 2.9% [at 3.27 µM] | activity change, negative = cytotoxicity [9] 0.89% [at 3.32 µM]

CC(C)(C)NCC(O)COc1cccc2c1CCC(=O)N2 (configuration not stated)
inactive: outcome [1] | outcome [2] | outcome [3] | outcome [4] | Potency [5] | Potency [6] | outcome [7] | outcome [8] | Potency [9] | outcome [10]

CC(C)=CCC/C(C)=C\C#N
inactive: outcome [1] | outcome [2] | outcome [3] | outcome [4] | Potency [5] | outcome [8]

C=C(C)C(=O)OCCCC
inactive: outcome [1] | outcome [2] | outcome [3] | outcome [4] | Potency [5] | Potency [6] | outcome [7] | outcome [8] | Potency [9] | outcome [10]

NCC1CCC(C(=O)Oc2ccc(CCC(=O)O)cc2)CC1 (configuration not stated)
inactive: outcome [1] | outcome [2] | outcome [3] | outcome [4] | Potency [5] | Potency [6] | outcome [7] | outcome [8] | Potency [9]

CCCCC(CC)COC(=O)CC#N (configuration not stated)
inactive: outcome [1] | outcome [2] | outcome [3] | outcome [4] | Potency [5] | Potency [6] | outcome [7] | outcome [8] | Potency [9]

CCCCCCCCCCCCCCCC(=O)OC
inactive: activity change, negative = cytotoxicity [1] -1.77% [at 19 µM] | viability change, negative = cytotoxic [2] 4.58% [at 19 µM] | viability change, negative = cytotoxic [3] -2.31% [at 19 µM] | activity change [4] 0.811% [at 18.9 µM] | activity change, negative = inhibition [5] 21.4% [at 19 µM] | activation [6] -1.46% [at 19 µM] | activity, negative = inhibition [7] 3.6% [at 19 µM] | activity change, negative = cytotoxicity [8] 0.0056% [at 19 µM] | activity change, negative = cytotoxicity [9] 4.05% [at 19 µM]

CC(C)C(C)C
inactive: outcome [1] | outcome [2] | outcome [3] | outcome [4] | Potency [5] | Potency [6] | outcome [7] | outcome [8] | Potency [9]

Cc1cc(C)c(C)c(C)c1
inactive: outcome [1] | outcome [2] | outcome [3] | outcome [4] | Potency [5] | outcome [7] | outcome [8] | Potency [9]

CCCc1ncc(C(=O)O)s1
inactive: outcome [1] | outcome [2] | outcome [3] | outcome [4] | Potency [5] | Potency [6] | outcome [7] | outcome [8] | outcome [10]

C[Si](C)(C)O[Si](O)(O)O
inactive: outcome [1] | outcome [2] | outcome [3] | outcome [4] | Potency [5] | outcome [8]

CCCCCCCCCCCCCC(=O)OCC
inactive: outcome [1] | outcome [2] | outcome [3] | outcome [4] | Potency [5] | outcome [8]

CC(=O)c1ccc2ccc3ccccc3c2c1
inactive: outcome [1] | outcome [2] | outcome [3] | outcome [4] | Potency [5] | outcome [8]

NNC(=O)CCCCC(=O)NN
inactive: outcome [1] | outcome [2] | outcome [3] | outcome [4] | Potency [5] | outcome [8]

C=CCOC(=O)CCCCCCCC
inactive: outcome [1] | outcome [2] | outcome [3] | outcome [4] | Potency [5] | outcome [7] | outcome [8]

C[C@H]1COc2c(C3(N)CC3)c(F)cc3c(=O)c(C(=O)O)cn1c23
inactive: outcome [1] | outcome [2] | outcome [3] | outcome [4] | Potency [5] | outcome [7] | outcome [8]

NNC(=O)OCc1ccccc1
inactive: outcome [1] | outcome [2] | outcome [3] | outcome [4] | Potency [5] | Potency [6] | outcome [7] | outcome [8] | outcome [10]

CCCCNCC
inactive: outcome [1] | outcome [2] | outcome [3] | outcome [4] | Potency [5] | outcome [8]

CCC(=O)OCCOc1ccccc1
inactive: outcome [1] | outcome [2] | outcome [3] | outcome [4] | Potency [5] | outcome [8] | Potency [9]

CN(C)CCc1c[nH]c2ccc(C[C@H]3COC(=O)N3)cc12
inactive: outcome [1] | outcome [2] | outcome [3] | outcome [4] | Potency [6] | outcome [7] | outcome [8] | Potency [9]

CC(=O)SC[C@@H](C)C(=O)N1CCC[C@H]1C(=O)N[C@@H](Cc1ccccc1)C(=O)O
inactive: outcome [1] | outcome [2] | outcome [3] | outcome [4] | Potency [5] | outcome [8] | Potency [9]

COc1ccc(Cl)cc1C
inactive: outcome [1] | outcome [2] | outcome [3] | outcome [4] | Potency [6] | outcome [7] | outcome [8] | Potency [9]

O=P(O)(O)C(O)(Cc1cccnc1)P(=O)(O)O
inactive: outcome [1] | outcome [2] | outcome [3] | outcome [4] | Potency [5] | outcome [8] | Potency [9]

CC(=O)OC/C=C(/C)CCC=C(C)C
inactive: outcome [1] | outcome [2] | outcome [3] | outcome [4] | Potency [5] | outcome [8] | Potency [9]

Cc1nc2ccc(Cl)cc2[nH]1
inactive: outcome [1] | outcome [2] | outcome [3] | outcome [4] | Potency [6] | outcome [7] | outcome [8]

Clc1cc(Cl)c(Cl)c(Cl)c1Cl
inactive: outcome [1] | outcome [2] | outcome [3] | outcome [4] | Potency [6] | outcome [7] | outcome [8] | Potency [9]
